Screening data from PubChem.
Most compounds without a hit are left out; they make up all but 4% or so of the library.
RecA splice inh: Mtb RecA intein splicing inhibitors, primary screen, biochemical, fluorescence, HTS. Protein RecA (Mycobacterium tuberculosis (strain ATCC 25618 / H37Rv)), P9WHJ3. cell-free RecA intein splicing. inhibition, % (no concentration beside the values). hit rate 0.75% among 290,000. AID 2221, 2009; in the data active means inhibition above about 30%; inconclusive means no clear call, values can overlap the other calls;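 further: 0% = vehicle wells and 100% = reference inhibitor control wells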
GDH-TPI counter-1: GDH-TPI coupling enzyme inhibitors, primary screen, artefact control for M. tuberculosis FBA inhibitor project, biochemical, absorbance, full deck. GDH-TPI coupled enzyme counterscreen, NADH absorbance. inhibition, % at 4.8 µM. hit rate 1.2% among 360,000. AID 588335, 2011; in the data active means inhibition above about 30%;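 further: 0% = DMSO wells and 100% = wells lacking the enzyme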
Mtb bLac sens: beta-lactam sensitization of Mtb H37Rv, H37Rv; M. tuberculosis H37Rv growth with meropenem, percent inhibition; inhibition, % at 25 µM; hit rate 0.27% among 330,000; call rule not given here;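 further: growth measured after seven days incubation then overnight dye step; 0% = bacteria only wells and 100% = bacteria with antibiotic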
FBA Mtb inh: Mtb FBA enzyme inhibitors, primary screen, biochemical, fluorescence, strain H37Rv | inhibition, % at 1 µM | Fructose-bisphosphate aldolase (Mycobacterium tuberculosis (strain ATCC 25618 / H37Rv)), … | purified M. tuberculosis FBA, fluorescence read-out | hit rate 2.3% among 360,000;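 further: 0% = vehicle and 100% = reference inhibitor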
Target sequence (P9WQA3 whole entry, looked up): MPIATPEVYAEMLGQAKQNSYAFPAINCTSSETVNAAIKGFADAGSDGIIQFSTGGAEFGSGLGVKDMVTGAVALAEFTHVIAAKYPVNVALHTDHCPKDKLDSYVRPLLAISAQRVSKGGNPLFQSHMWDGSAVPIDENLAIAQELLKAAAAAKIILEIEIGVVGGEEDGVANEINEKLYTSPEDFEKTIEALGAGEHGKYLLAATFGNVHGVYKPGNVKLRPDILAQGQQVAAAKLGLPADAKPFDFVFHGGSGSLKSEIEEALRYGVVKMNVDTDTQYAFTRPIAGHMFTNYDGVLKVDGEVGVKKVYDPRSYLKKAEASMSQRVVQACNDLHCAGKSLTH
Rv3671c inh: Rv3671c serine protease inhibitors, primary screen, biochemical, fluorescence polarization, M. tuberculosis H37Rv. P9WHR9. hit rate 0.048% among 320,000. inhibition, % at 5.96 µM; in the data active means inhibition above about 38%;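 further: extracellular domain of Rv3671c used as enzyme; 0% = enzyme with DMSO and 100% = no enzyme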
UGM FP inh: M. tuberculosis UGM enzyme inhibitors, primary screen, biochemical, fluorescence polarization, single point | UDP-galactopyranose mutase (Mycobacterium tuberculosis (strain ATCC 25618 / H37Rv)), … | purified UGM, fluorescence polarization probe displacement | inhibition, % at 10 µM | hit rate 0.06% among 320,000 | AID 504406, 2011; in the data active means inhibition above about 10%, passing the limit was not always enough; inconclusive means no clear call, values can overlap the other calls
Mtb FBA confirm: M. tuberculosis aldolase blockers, biochemical, fluorescence, strain H37Rv, confirmation; purified M. tuberculosis FBA, fluorescence read-out; hit rate 78% among 5,600; shares compounds with FBA Mtb inh; inhibition, % at 1 µM; AID 651616, 2012;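 further: 0% = vehicle wells and 100% = reference inhibitor wells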
GDH-TPI counter-2: GDH-TPI coupling enzyme inhibitors, artefact control for M. tuberculosis FBA inhibitor project, biochemical, fluorescence, high throughput; inhibition, % at 1 µM; hit rate 81% among 5,600; GDH-TPI coupled enzyme counterscreen; shares compounds with FBA Mtb inh; AID 652141, 2013; in the data active means inhibition above about 10%
* = called active by the depositor; i = inactive; ? = inconclusive; · = no result shown; + = active, no number. Unless noted, no stated cut-off is given here; in the data, active means inhibition above about 27%; inactive means the rest.

SMILES	RecA splice inh	GDH-TPI counter-1	Mtb bLac sens	FBA Mtb inh	Rv3671c inh	UGM FP inh	Mtb FBA confirm	GDH-TPI counter-2
O=C1OC(C(Cl)(Cl)Cl)Nc2ccccc21 (centres undefined)	·	·	·	40.3*	·	·	+	+
Cc1cc(OCC(=O)NC(Cc2ccc(Cl)cc2)C(=O)O)c2c3c(c(=O)oc2c1)CCCC3 (centres undefined)	·	13.7	-7.2	70.5*	1.6	1.5	-0.5	-3.6
CC(C)CCN(CCC(C)C)CC(O)Cn1c2ccccc2c(=O)c2ccccc21 (centres undefined)	i	-1.5	81.3	30.9*	3.1	-2.5	45.1*	35.0*
Cc1ccn2c(C(=O)N/N=C/c3ccc(Cl)cc3)c(C)nc2c1	-0.5	9.6	·	2.0	·	·	·	·
Cc1cccc(-c2nc(C#N)c(N3CCCCC3)o2)c1	-0.7	4.4	-1.6	37.8*	-12.1	2.9	35.5*	32.6*
CCOc1ccc(-c2cn3ccccc3n2)cc1	0.6	3.7	0.0	43.8*	7.3	-2.0	115.8*	69.4*
CCn1c(=O)[nH]c2cc(Cl)c(Cl)cc21	·	8.8	4.1	-3.2	0.8	1.4	·	·
COc1ccc(-c2cc(=O)c3ccc(O)cc3o2)cc1OC	·	25.0	·	54.3*	·	·	6.3	3.6
N#C/C(C(=O)NCc1ccccc1)=C1/N=C(NC(=O)c2cccs2)c2ccccc21	-2.7	19.5	-1.3	-3.7	-3.4	0.8	·	·
CCN(CC(=O)Nc1ccc2c(c1)OCCO2)S(=O)(=O)c1cccs1	2.1	0.4	-7.6	39.2*	-3.2	-1.1	75.1*	70.8*
NC(=S)NN=Cc1nccc2c(N)cccc12	·	17.7	·	-8.0	·	·	·	·
N#CC1=C(N)C(C#N)(C#N)C(c2cccnc2)C2CC(c3ccccc3)CC=C12 (centres undefined)	16.8	0.0	26.9	-0.4	-13.1	3.1	·	·
COc1ccccc1Cn1c(=O)oc2ccccc21	·	7.1	·	-1.1	·	·	·	·
CN(C(=O)CCc1nc2ccccc2c(=O)[nH]1)C1CCS(=O)(=O)C1 (centres undefined)	·	3.5	-3.2	3.1	7.6	0.5	·	·
COc1cccc(NC(=O)C(C)(C)C)c1	·	7.9	-2.0	1.0	0.8	0.6	·	·
O=c1oc2cccnc2n1CCS(=O)(=O)c1ccc(F)cc1	-0.5	8.0	-3.1	39.0*	-4.5	1.5	4.5	1.1
c1ccc(COn2c(-c3ccccc3)nc3c2CCc2nonc2-3)cc1	-0.7	0.4	-9.8	53.2*	1.8	-0.1	106.9*	93.0*
Cc1cccc(C2=NN(c3ccccc3)[C@H](CO)[C@H]2c2ccc(Cl)cc2)c1	·	-4.2	·	55.0*	·	·	4.2	-0.9
COc1cccc(/C=C/C(=O)OCC(=O)NCCc2ccccc2)c1	-3.8	-8.0	10.1	27.8*	-0.4	0.6	+	181.7*
COc1ccc(-c2nc3cccc(C)n3c2NCC2CCCO2)cc1O (centres undefined)	-103.0	7.5	-10.7	59.4*	-2.7	-0.9	134.2*	103.7*
CC(C)(C)n1nnnc1CN(Cc1ccco1)Cc1cc2cc3c(cc2[nH]c1=O)OCO3	-1.8	21.2	-5.4	45.8*	-8.8	0.7	11.2	-4.1
CN(C)Cc1csc(NC(=O)Nc2ccccc2Oc2ccccc2)n1	·	0.0	·	0.4	·	·	·	·
Cc1cccn2c(=O)c3cc(C(=O)N4CC(C)CC(C)C4)sc3nc12 (centres undefined)	-13.7	3.7	5.4	5.2	-3.8	-1.6	·	·
COc1ccc(-c2oc3ncnc(NCCCN4CCOCC4)c3c2-c2ccc(OC)cc2)cc1	-0.7	14.4	97.4	108.2*	-1.5	1.8	+	+
O=C(N/N=C/C(Br)=C/c1ccccc1)c1ccccc1[N+](=O)[O-]	3.6	11.5	6.9	-0.3	-1.8	-0.2	·	·
SMILES	RecA splice inh	GDH-TPI counter-1	Mtb bLac sens	FBA Mtb inh	Rv3671c inh	UGM FP inh	Mtb FBA confirm	GDH-TPI counter-2
COC(=O)Cc1[nH]n(-c2ccccc2)c(=O)c1C(C)=Nc1ccccc1	3.5	1.9	2.1	3.0	2.7	5.6	·	·
O=C(CCCn1cncn1)N1CCCC(N2CCN(c3ccc(F)cc3)CC2)C1 (centres undefined)	-1.3	-4.2	-9.3	-2.6	-0.8	-1.4	·	·
C=C(C)Cn1c(N2CCCC2)nc2c1c(=O)n(C)c(=O)n2C	1.3	2.6	2.3	33.4*	6.9	0.1	157.2*	108.8*
Cc1ccc(-c2nc(C#N)c(NCCN3CCCCC3)o2)cc1	·	16.0	-9.8	93.7*	2.2	0.5	170.0*	121.1*
O=C(Nc1ccccc1)c1cccc(=O)o1	-0.1	33.3*	-10.9	51.7*	-2.7	1.6	196.7*	174.3*
COC(=O)C1=C(C)NC(=O)NC1c1ccc(N2CCC(c3ccccc3)=N2)cc1 (centres undefined)	-5.6	10.7	-3.4	77.5*	-1.1	1.2	108.8*	78.3*
CCc1c(C)c2ccc(OCC(N)=O)cc2oc1=O	·	0.0	0.7	87.5*	-0.8	3.1	17.8	6.0
COc1ccccc1S(=O)(=O)N1CCNC(=O)C1	·	7.3	-4.6	-1.4	9.0	1.4	·	·
CCN1CCN(Cc2c(O)ccc3c(=O)c(-c4ccc(OC)c(OC)c4)c(C)oc23)CC1	-1.0	22.4	7.2	41.2*	5.1	0.4	62.3*	50.6*
CCc1cc(=O)oc2cc(OCC(=O)N3CCC(C(=O)O)CC3)ccc12	-2.5	5.9	-10.6	27.1*	4.9	-1.8	73.7*	70.9*
CCC1=NN2C(=N)/C(=C\c3cccn3-c3ccc(C)cc3C)C(=O)N=C2S1	15.1	26.5	4.1	-3.5	2.1	-0.4	·	·
CCOC(=O)c1ccc(NC(=O)C(=O)NCCc2ccc(OC)cc2)cc1	1.8	-2.5	6.0	50.4*	2.0	0.1	115.9*	106.3*
O=C(c1sccc1-c1ccccc1)N1CCN(S(=O)(=O)c2ccccc2F)CC1	5.8	9.7	-1.9	8.2	-1.0	-1.1	·	·
CC1(C(=O)Nc2cccc(-n3cnnn3)c2)Cc2ccccc2C(=O)O1 (centres undefined)	·	6.0	-6.0	-3.4	1.3	3.4	·	·
